Bioassay records as filed in PubChem BioAssay.
Most compounds without a hit are left out; they make up all but 17% or so of the library.
DT40 TDP1 no CPT = qHTS for Inhibitors of human tyrosyl-DNA phosphodiesterase 1 (TDP1): qHTS in cells in absence of CPT; AID 686978, 2013; Potency, µM (doses to about 46.2 µM), usual class: inhibitors; 15% of 420,000 active; DT40 Tdp1-/- hTDP1 cells, no CPT, ATP luminescence, 48 h; further: nearly all actives have a fitted effect of over 55% in size
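Readout: luminescence from CellTiter-Glo after 30 min in the dark at RT. Cells: DT40 Tdp1-/- with stable hTDP1, 400/well. Exposure: compounds alone, ≥48 hr, 37 °C.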
HepG2 viability = HepG2 cytotoxicity, counter-screen for TGF-b inhibitors; Potency, µM (highest dose often 46.1 µM), most hits filed as cytotoxic; HepG2 CAGA-GFP viability, ATP luminescence, 18 h; 0.76% of 410,000 active
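HepG2 CAGA-GFP cells (1000/well, DMEM with 1% FBS) received compound, then TGF-beta at 500 pg/mL final, and were incubated 18 hours at 37 degrees C. Viability was read by CellTiter-Glo luminescence. Media-only wells were set as complete cell-killing and DMSO as no toxicity.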
HT1080NT lethal = kills 2HG-producing HT-1080-NT fibrosarcoma cells. HT-1080-NT fibrosarcoma viability, CellTiter-Glo ATP luminescence, 48 h. Potency, µM (series often up to 46.1 µM), actives largely listed as cytotoxic. 1.6% of 360,000 active. AID 686970;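 further: NT is the 2HG producing partner of a matched IDH1 knockdown line; nearly all actives have a fitted effect of over 55% in size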
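HT-1080-NT; 750 cells/well; 5% FBS RPMI; 48 h compound, 37 degrees C; CellTiter-Glo luminescence; curve fitting and curve-class assignment.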
TGFb SMAD3 inh = TGF-b pathway inhibition; HepG2 CAGA-GFP TGF-b/SMAD3 reporter, GFP fluorescence, 18 h; TGF-beta stimulated, 500 pg/mL final; Potency, µM (top dose mostly 46.1 µM), hits mostly inhibitors; 1.2% of 410,000 active; AID 588855; further: nearly all actives have a fitted effect of over 65% in size
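HEPG2 CAGA-GFP cells (1000/well, DMEM with 1% FBS) were pre-incubated 2 h at 37 degrees C, given compound by pin tool, then stimulated with TGF-beta at 500 pg/mL final for 18 h before per-cell GFP fluorescence imaging.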
HT1080 IDH1KD tx = kills HT-1080 cells with IDH1 knockdown; Potency, µM (highest dose often 46.1 µM), usual class: cytotoxic; HT-1080 IDH1 knockdown viability, ATP luminescence, 48 h; AID 686971; 2% of 360,000 active
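Luminescent ATP read-out (CellTiter-Glo, 10 min at room temperature) after 48 h compound exposure at 37 °C gave viability of IDH1-knockdown HT-1080 cells. Activity was normalised to DMSO and cell-free wells, then fitted as concentration-response curves.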
DT40 TDP1 CPT = DT40-hTDP1 cell growth loss with CPT. chicken DT40 Tdp1-/-;hTDP1 cells + 20 nM CPT, ATP luminescence, 48 h. Potency, µM (titrated, usually from 46.2 µM), hits mostly inhibitors. 12% of 420,000 active; further: nearly all actives have a fitted effect of over 55% in size
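Chicken DT40 Tdp1-/- cells stably complemented with human TDP1 were seeded at 400 cells/well in medium containing 20 nM camptothecin, exposed to pin-transferred compounds, and grown at 37 °C for at least 48 hr. Viability was read as ATP luminescence.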
Hits are given with their value; . = inactive; ? = inconclusive; / = no result shown; ! = not confirmed by another sample; [ ] = another dose, or the depositor's remark. The call rests on the fitted dose curve; in most records, active means well fitted curve in the direction sought with a large enough effect; inconclusive means small, poorly fitted or top-dose-only effect, or another doubt; inactive means no such curve, though single readings can be large; an effect the other way counts as inactive or inconclusive.

SMILES	DT40 TDP1 no CPT	HepG2 viability	HT1080NT lethal	TGFb SMAD3 inh	HT1080 IDH1KD tx	DT40 TDP1 CPT
O=C(COc1ccc2ccccc2c1)Nc1ccc2c3c(cccc13)CC2	.	.	?	.	?	?
CCOC(=O)c1cc2sccc2n1CC(=O)N1c2ccccc2CC1C (stereo not drawn)	21µM	.	.	.	.	18µM
CCOC(=O)c1cc(-c2ccccc2)n(CCC(=O)Nc2ccc(OC)c(Cl)c2)c1C	16µM	.	/	?	/	16µM
COc1cccc(CNS(=O)(=O)c2ccc(-c3cc(C(F)(F)F)on3)s2)c1	?	.	/	.	/	?
O=[N+]([O-])c1ccc(N2CCN(c3ccccc3O)CC2)c(Cl)c1	23µM	.	.	.	.	21µM
Nc1nc2c(Br)ccc(Br)c2cc1C(=O)NCc1cccc2ccccc12	?	/	.	/	16.4µM	?
O=C(Nc1ccc2c(c1)CCC2)c1ccccc1	16µM	.	.	.	.	?
CC(C)CC1Nc2ncnc(N3CCN(c4ccccc4)CC3)c2N(Cc2ccccc2)C1=O (stereo not drawn)	15µM	.	.	?	.	16µM
Cc1cccc(OCC(=O)Nc2cccc(-c3nnc(-c4ccccc4)o3)c2)c1C	?	.	.	.	.	.
CCOC(=O)CC(NC(=O)CCc1c(C)nc2cc(-c3ccccc3)nn2c1C)c1ccc(C)cc1 (stereo not drawn)	18µM	.	/	?	/	16µM
Nc1nc2n(n1)C(c1cccs1)CC(c1ccc(F)cc1)N2 (stereo not drawn)	.	.	.	.	.	.
COC(=O)c1ccc(C2Nc3ccc(/C(C)=N/NC(=O)C(OC)c4ccccc4)cc3C3C=CCC32)cc1 (stereo not drawn)	15µM	.	.	.	.	13µM
Cn1c(-c2ccccc2)cc2ccccc21	.	.	.	.	.	.
CC1(Cc2cc(Cl)ccc2C(F)(F)F)C(=O)Nc2ccc(OC(F)(F)F)cc21 (stereo not drawn)	13µM	.	?	?	21µM	23µM
CN(c1cccc(Cl)c1)S(=O)(=O)c1cccc(C(=O)Nc2nc3ccccc3[nH]2)c1	23µM	.	?	.	?	21µM
Cn1c(NCCc2ccncc2)nc2cc(-c3cccc(Cl)c3)sc2c1=O	.	.	.	.	.	.
O=C(Nc1ccc(Br)cc1)C(Cc1ccccc1)NS(=O)(=O)c1cccc2nsnc12 (stereo not drawn)	.	.	/	?	/	.
CC1Sc2ccc(S(=O)(=O)NCCc3ccc(Cl)cc3)cc2NC1=O (stereo not drawn)	?	.	.	?	.	.
CN(Cc1ccc(OC(F)F)cc1)C(=O)C1CCN(S(=O)(=O)c2ccc3c(c2)OCCO3)CC1	?	.	.	?	.	?
CCN(Cc1ccccc1)S(=O)(=O)c1ccc(C(=O)Nc2nnc(C)o2)cc1	?	.	.	.	?	23.1µM
C=C1CCN(Cc2ccccc2)S(=O)(=O)c2ccccc21	.	.	.	.	.	.
COCCn1c(N)c(C(=O)NCC2CCCO2)c2nc3ccccc3nc21 (stereo not drawn)	?	.	.	.	.	?
O=[N+]([O-])c1cc(-c2nnc(-c3ccccc3)o2)ccc1Oc1ccc(Cl)cc1	.	.	.	?	.	.
Cc1cc(C(=O)CN2C(=O)NC3(CCCC3)C2=O)c(C)n1-c1ccc2c(c1)OCO2	?	.	.	.	.	.
O=C(Nc1ccccn1)c1ccco1	.	.	.	.	.	.
SMILES	DT40 TDP1 no CPT	HepG2 viability	HT1080NT lethal	TGFb SMAD3 inh	HT1080 IDH1KD tx	DT40 TDP1 CPT
CCNC(=O)C1(C)CCCN(C(=O)c2sc(-c3ccccc3)nc2C)C1 (stereo not drawn)	.	.	.	?	.	.
CC(=O)Nc1ccccc1-c1nc2ccccc2n(C(C)C(=O)Nc2cc(Cl)ccc2C)c1=O (stereo not drawn)	25.9µM	.	/	?	/	?
Cc1cc(/C=C(\C#N)C(=O)OCC(=O)N(C)c2c(N)n(Cc3ccccc3)c(=O)[nH]c2=O)c(C)n1CC(C)C	?	.	.	.	.	.
COC(=O)[C@H]1CN(C(=O)c2ccccc2)C(=O)N1	.	.	.	.	.	.
CCC(O)CNC(=O)CCc1nnc(C2(c3ccc(Cl)cc3)CCC2)o1 (stereo not drawn)	.	.	.	.	.	.
Cn1c(=O)c2c(ncn2CC(=O)N/N=C/C(Br)=C/c2ccccc2)n(C)c1=O	3.7µM	.	.	.	.	2.3µM
CN(C(=O)c1cccc(NC(=O)Cc2ccc(NC(=O)C3CCN(C(=O)C4CCCCC4)CC3)cc2)c1)C1CC1	?	.	.	.	.	.
CCCCN1CC(COCc2ccccc2)Oc2cccc(Oc3ccc(OC)cc3)c2S1(=O)=O (stereo not drawn)	18.4µM	.	.	.	.	?
COc1cccc(-n2c(SCC(=O)NC3CC3)nc3ccccc3c2=O)c1	?	.	.	.	.	.
Cc1cn(C2CCCCO2)c(=O)[nH]c1=O (stereo not drawn)	.	.	.	.	.	.
CC[n+]1c(/C=C/Nc2ccccc2)sc2ccccc21	2.91µM	.	.	.	.	5.8µM
O=C(CSc1nnc(Cc2ccccc2)n1-c1cccc(Cl)c1)NNC(=O)Cc1ccccc1	.	.	.	.	.	.
Cc1cccc(NC(=O)c2cc(S(=O)(=O)N3CCc4ccccc43)cn2C)c1C	.	.	.	.	.	.
O=[N+]([O-])c1cc(C(F)(F)F)ccc1NCCc1ccccn1	?	.	.	.	.	.
c1ccc(COc2cccc(-c3cc4nc(NCCN5CCOCC5)ccn4n3)c2)cc1	13µM	.	15µM	.	?	26µM
CCCCn1c(N)c(N(CCOC)C(=O)c2cccc(-n3cnnn3)c2)c(=O)[nH]c1=O	.	.	.	.	.	.
COc1cc(OC)cc(C(=O)NNC(=O)CCNS(=O)(=O)c2ccc(Br)cc2)c1	.	.	.	.	.	.
C[C@H](NC(=O)c1ccc(C(C)(C)C)cc1)C(=O)N1CCN(C/C=C/c2ccccc2)CC1	21µM	.	?	?	?	?
COc1cccc(C(=O)CC2(O)C(=O)N(Cc3ccccc3)c3ccccc32)c1 (stereo not drawn)	6.51µM	.	/	.	/	6.51µM
CCOC(=O)N1CCN(Cc2nc3cc(NC(=O)c4ccccc4[N+](=O)[O-])ccc3n2C(C)C)CC1	16µM	.	/	.	/	16µM
C=CCN1C[C@H](C(=O)N(CCCN(C)C)C(=O)NCC)C[C@@H]2c3cccc4[nH]cc(c34)C[C@H]21	.	/	/	/	/	.
COc1ccc(N(C)S(=O)(=O)c2cccc(C(=O)Nc3nc4ccccc4[nH]3)c2)cc1	?	.	.	.	?	23µM
CCCCN(CC)C(=O)CSc1nc2n[nH]c(C)c2c(=N)n1-c1cccc(OC)c1	9.2µM	.	/	4.47µM	/	23.1µM
O=C1c2ccc(Cl)cc2S(=O)(=O)c2cccc(C(=O)N3CCN(c4ncc(Br)cn4)CC3)c21	20.6µM	.	.	.	.	?
Cc1ccc(S(=O)(=O)/N=C(\N)Nc2nc(C)c3ccc(C)cc3n2)cc1	?	.	.	.	.	21µM
COc1cc(OC)cc(C(=O)Nc2ccccc2C(=O)NC2CC2)c1	16µM	.	.	?	?	?
O=C(Nc1cccc(S(=O)(=O)N2CCOCC2)c1)c1ccc(Cl)nc1	23µM	.	.	?	.	16µM
Cc1ccccc1-n1c(SCC(N)=O)nc2sc(-c3ccccc3)cc2c1=O	18µM	.	.	.	.	?
